Data taken from PubChem BioAssay AID743446 (Broad Institute, 2014).
Potency and affinity values are given separately. The source made the active and inactive calls. The rule behind the calls is not given here.

Assay: viability loss in HEK293 cells – cell-based, plate reader, cherry-picked samples, cytotoxicity control, dose response (AID 743446)
Details: hits give low values; at 26 µM unless noted

Compound	max activity
CSc1ccc(NC(=O)Nc2cc(C)ccn2)cc1	12.9% [at 0.05 µM] (inactive)
c1ccc(-n2cnnc2SCc2cn3cccnc3n2)cc1	82.5% [at 0.8 µM] (inactive)
COc1ccc(NC(=O)N(C)C[C@@H]2OCCCC[C@H](C)Oc3ccc(NC(=O)C4CCCCC4)cc3C(=O)N([C@H](C)CO)C[C@@H]2C)cc1	11.8% (inactive)
C[C@H](CO)N1C[C@H](C)[C@H](CN(C)C(=O)Nc2ccc(F)cc2)OCCCC[C@H](C)Oc2ccc(NC(=O)Nc3ccc(F)cc3)cc2C1=O	17% [at 1.5 µM] (inactive)
COc1ccc2nc(-c3ccccn3)ccc2c1	-37.6% (inactive)
Cc1ccc2nc(-c3ccccc3)nn2c1	68.6% [at 3 µM] (inactive)
CC(=O)c1ccc(Nc2nc(-c3sc(C)nc3C)cs2)cc1	-13.6% (inactive)
O=C(O)c1ccc(Nc2nc3c(s2)CCCC3)cc1	49.8% [at 12 µM] (inactive)
CC(=O)c1c(C)[nH]c(C(=O)CN2C(=O)NC(C)(c3ccc(C)cc3)C2=O)c1C (stereo not drawn)	39.5% (inactive)
COc1ccc(C(=O)Nc2ccc3ccccc3c2)cc1	26.8% [at 0.8 µM] (inactive)
C[C@H](CO)N1C[C@H](C)[C@H](CN(C)Cc2ccccc2)Oc2c(NS(=O)(=O)c3cn(C)cn3)cccc2C1=O	13% [at 1.6 µM] (inactive)
COCC(=O)N[C@@H]1CC[C@@H](CC(=O)NCc2ccccc2OC)O[C@@H]1CO	-9.61% [at 0.05 µM] (inactive)
C[C@H]1CCCCO[C@H](CN(C)C(=O)Nc2cccc3ccccc23)[C@@H](C)CN([C@@H](C)CO)C(=O)c2cc(NS(=O)(=O)c3cn(C)cn3)ccc2O1	21.9% [at 0.05 µM] (inactive)
O=C(Nc1cccc(-c2ccc(N3CCCCC3)nn2)c1)C(F)(F)F	-33.5% [at 3 µM] (inactive)
C[C@H](CO)N1C[C@H](C)[C@H](CN(C)C(=O)Nc2cccc3ccccc23)OCCCC[C@H](C)Oc2ccc(NC(=O)C3CCCCC3)cc2C1=O	31.6% [at 12 µM] (inactive)
COCCn1c(C)cc(C(=O)CSc2nc3ccccc3s2)c1C	-17.4% (inactive)
COc1ccc(-c2cc3nc(CCl)[nH]c(=O)c3s2)cc1	-60.9% (inactive)
CC(C)N(C(=O)Nc1ccc2nsnc2c1)C(C)C	12.5% (inactive)
CCC(=O)N(C)C[C@H]1Oc2cc(C#CCC(C)C)ccc2S(=O)(=O)N([C@H](C)CO)C[C@@H]1C	21.8% [at 0.05 µM] (inactive)

Compound	max activity
O=C(NCCc1ccc(Cl)cc1)c1ccc2c(c1)OCCO2	19.7% [at 0.8 µM] (inactive)
Cc1ccc(S(=O)(=O)Nc2ccc3c(c2)C(=O)N([C@H](C)CO)C[C@@H](C)[C@H](CN(C)S(=O)(=O)c2cccs2)OCCCC[C@@H](C)O3)cc1	-17.3% [at 12 µM] (inactive)
N#C[C@@H]1[C@H](c2ccc(C#CC3CCCCC3)cc2)[C@@H](CO)N1C(=O)c1cccc(F)c1	43.6% [at 0.09 µM] (inactive)
Cc1ccc(-c2csc(Nc3ccccn3)n2)cc1	-11.1% (inactive)
O=C(O)c1cccc(-c2nc3ccccc3[nH]2)c1	-25.9% [at 0.38 µM] (inactive)
Cc1ccc(C(=O)NC2CCCCCCC2)c(Cl)c1	-18.7% [at 0.38 µM] (inactive)
CCNC(=S)NNC(=O)c1cc(-c2ccc(OCC)cc2)nc2ccccc12	15.8% [at 0.05 µM] (inactive)
Cc1cc(C(=O)COC(=O)c2ccccc2O)c(C)n1CC1CCCO1 (stereo not drawn)	-7.06% [at 6 µM] (inactive)
COc1ccc(OCC(=O)Nc2nccs2)cc1	15.2% [at 1.6 µM] (inactive)
Cc1cccc(-n2ncc3c(N4CCOCC4)ncnc32)c1	28.5% (inactive)
Cc1cc(C(=O)CSc2nnc3ccccn23)c(C)n1-c1ccccc1	-21.9% (inactive)
CC(C)CCNC(=O)C(c1ccc(O)cc1)N(Cc1cccs1)C(=O)C1COc2ccccc2O1 (stereo not drawn)	-16.3% (inactive)
O=C(NCCc1ccccc1)c1ccc2c(c1)OCO2	21.8% [at 12 µM] (inactive)
N#C[C@@H]1[C@H](c2ccc(C#CC3CCCCC3)cc2)[C@@H](CO)N1S(=O)(=O)c1ccccc1	39.8% [at 12 µM] (inactive)
Cc1ccc2nc(-c3ccc(NC(=O)c4cccnc4)cc3)oc2c1	-17.1% [at 0.1 µM] (inactive)
O=C1OCCC1Sc1nnc(-c2ccc(Cl)cc2Cl)o1 (stereo not drawn)	7.96% [at 0.8 µM] (inactive)
COc1ccc(-c2nc(N)n(C(=O)c3cccs3)n2)cc1	49.5% (inactive)
O=C(Nc1nc2c(s1)CCCC2)C1COc2ccccc2O1 (stereo not drawn)	55.6% [at 0.05 µM] (inactive)
COc1ccc(-c2cc(C)nc3c(-c4ccccc4)cnn23)cc1	-10.2% (inactive)
